From ChEMBL document CHEMBL3988442, “University of Dundee, Small-Polar-MMV Screening Library” (2021) come the findings set out here.

The whole screen tested about 53,000 compounds, of which about 900 (1.7%) showed an effect of 50% or more. Only a selection was taken, and strong results are over-represented in it overall.

The test relates to Mycobacterium tuberculosis. Description: Cornell - Phenotypic assay to identify agents that inhibit growth of Mycobacterium tuberculosis. Set-up: scale not given: direction of the effect not stated beside the values. In kind it is functional. Particulars: 10 mM as filed; unlikely as a test dose.
In the case of `CCC(CN1CCCC1)n1cncc1-c1cnn(-c2ccccc2)c1.Cl` (stereo unspecified), the “Percent Effect” value is 55.09%.
As to `Cc1cccc(Nc2ccc(C3CCN(Cc4ncc[nH]4)CC3)nc2)n1`, the “Percent Effect” value is given as 12.85%.
Turning to `Cc1noc(C)c1CNC(=O)NCCC(=O)N1CCCc2ccccc21`, the “Percent Effect” value is listed as -5.48%.
As for `O=C1CCC(=O)N1c1nn(Cc2ccc(F)cc2)cc1Cl`, the figure is -47.77%; as for `CC(C)c1nn(C)c(N(C)C)c1CNC1CCC(O)CC1` (stereo unspecified), 21.48%; as for `Cc1ccc(Br)cc1NC(=O)NCC(O)CO` (stereo unspecified), -28.33%.
Take `O=C(CCc1ccsc1)Nc1cccnc1N1CCCC1`: the “Percent Effect” value is given as 8.029%.
`CC(=O)Nc1ccc(Oc2ccc3c(c2)OCO3)nc1`: the “Percent Effect” value is reported as 12.25%.
On to `Cc1cnn(CCNCc2ccc(OCc3ccncc3)cc2)c1`, for which the “Percent Effect” value was -5.152%.
The value for `COc1cc(C2Nc3cc(Cl)ccc3C3=NCCN32)cc(OC)c1OC` (stereo unspecified) was -27.36%.
As for `Cc1cnn(CC2CCCN2Cc2coc(-c3cccc(F)c3)n2)c1` (stereo unspecified), the “Percent Effect” value is 42.46%.
`COc1c(C2CCCN2Cc2nc(C3CC3)no2)c(C)nn1C` (stereo unspecified): the “Percent Effect” value is listed as -19.26%.
On to `CCc1cc(N(C)CCC(O)c2ccccc2)n2nccc2n1` (stereo unspecified), for which the “Percent Effect” value stood at -53.72%.
In the case of `CC(C)CC(=O)N1CC(=O)c2sc(NCCc3ccccc3)nc2C1`, the “Percent Effect” value is on record as -41.09%.
Take `Cc1nc(CN2CCCN(Cc3nc4c(F)cccc4[nH]3)CC2)no1`: the “Percent Effect” value is recorded as -62.54%.
Turning to `CCS(=O)(=O)N1CCc2ccc(NC(=O)NCCc3ccccc3)cc21`, the “Percent Effect” value is listed as 30.28%.
Regarding `Cc1cc(N2CCOCC2)ccc1NC(C)c1nc(C(C)C)no1` (stereo unspecified), the “Percent Effect” value is on record as 72.08%.
With `CN(Cc1c(F)cccc1Cl)C(=O)Cn1cnc(C#N)n1`, the “Percent Effect” value is 14.48%.
The value for `CCc1ccc(NC(C(N)=O)c2ccc(F)cc2)cc1` (stereo unspecified) was 17.32%; that for `CCNC(=O)N(Cc1cccc(OC)c1)C1CCC(O)CC1` (stereo unspecified) was 21.75%.
As for `NC(=O)CN1CCCCC1c1nc(N)ncc1-c1cccc(F)c1` (stereo unspecified), the figure is -18.13%; as for `CCC(=O)Nc1ccc(C(C)Nc2nc3c(cnn3C)c(=O)[nH]2)cc1` (stereo unspecified), 16.12%; as for `Cc1ccc(N2N=C(C(N)=O)S(=O)(=O)c3cccnc32)cc1`, 106.9%.
Consider `CCCc1cc(CNC2CCN(c3cc(C(C)C)nc(C)n3)CC2)on1`, for which the “Percent Effect” value is on record as -3.278%.
As for `C[S+]([O-])c1nncn1CC(=O)c1ccc2c(c1)CCO2` (stereo unspecified), the figure is 2.009%.
In the case of `COCC(=O)N1CCN(C)CC(Cc2cc(N(C)C)ncn2)C1` (stereo unspecified), the “Percent Effect” value turned out to be 14.46%.
In the case of `Cn1cc(C(=O)N2CCO[C@@H]3CN(C4CCC4)C[C@@H]3C2)cn1`, the “Percent Effect” value stood at 3.925%.
In the case of `Fc1cc(Cl)cnc1N1CCCC(c2nccn2Cc2ccccn2)C1` (stereo unspecified), the “Percent Effect” value is given as 15.7%.
Turning to `O=C(NCCCN1CCCCC1)c1ccc(-n2ccc3ccccc32)s1`, the “Percent Effect” value is given as 59.15%.
The value for `COCCCn1c(CN2CCSCC2)cnc1S(=O)(=O)C1CCCC1` was 27.36%; that for `COCc1ccc(CNC(=O)C2=NN(c3ccccc3)C(=O)CN2)cc1` was -8.016%; that for `CN(CCc1nc2ccccc2c(=O)[nH]1)CCC(F)(F)F` was 95.2%.
Regarding `Cc1cc(NCCO)nc2[nH]nc(N)c12`, the “Percent Effect” value is 15.94%.
Consider `NC(=O)NC(=O)CCN(Cc1ccccc1)CC1CCOCC1`, for which the “Percent Effect” value worked out at 53.84%.
Regarding `CO[C@@H]1CCN(C(=O)Cc2cccc(F)c2)[C@H]1Cc1cccnc1.O=C(O)C(F)(F)F`, the “Percent Effect” value came out at -8.358%.
The value for `Cn1cccc1C(CNC(=O)COc1ccc(Cl)cc1Cl)N1CCCC1` (stereo unspecified) was 27.47%; that for `Cc1cccc(OC2CCN(C(=O)Cn3ccc4ccccc43)CC2)n1` was 59.2%; that for `COCc1cc(CNCc2c(C)n(CC(C)C)c3ccccc23)n[nH]1` was 48.01%.
Turning to `O=C(c1cnccn1)N1CCC(Oc2ncccc2Cl)CC1`, the “Percent Effect” value is 13.63%.
As for `O=C(NCCc1cc(N2CCOCC2)nc(NC2CC2)n1)C1CCCO1` (stereo unspecified), the figure is 34.16%; as for `Cc1cc(O)cc(=O)n1CCCC(=O)Nc1n[nH]c2ccccc12`, 81.79%.
Regarding `CC(C)c1nc(S(=O)(=O)N(C)c2ccc(F)cc2)c[nH]1`, the “Percent Effect” value is on record as 0.9821%.
As for `C[C@H](NC(=O)OC(C)(C)C)c1nnc(S(=O)(=O)Cc2cccc(F)c2)o1`, the figure is -26.24%; as for `CN(C)[C@@H]1CN(C(=O)c2cc3cccc(F)c3[nH]2)C[C@H]1O`, 57.85%; as for `CN(C)Cc1cc(C2CCCCN2S(=O)(=O)c2cccc(Cl)c2)nn1C.Cl` (stereo unspecified), 9.135%.
With `Cc1cc2nc(C(C)C)cc(N3CCC(N(C)C)C3)n2n1` (stereo unspecified), the “Percent Effect” value is given as 32.15%.
With `COc1ccc(-c2nc(CN3CC(n4cccn4)C3)no2)cc1`, the “Percent Effect” value is 15.06%.
Regarding `CS(=O)(=O)c1cccc(OCC(=O)N2CCCC2c2ccccc2Cl)c1` (stereo unspecified), the “Percent Effect” value came to -2.872%.
`CN(C)c1ncc(C2Nc3cc(Cl)ccc3C3=NCCCN32)cn1.Cl` (stereo unspecified): the “Percent Effect” value is 8.449%.
Regarding `CCc1sc(-c2nnc(CNCCn3cccn3)o2)cc1C`, the “Percent Effect” value is -21.28%.
Take `COc1cc(CNCc2c(C)nn(CC(C)C)c2N(C)C)ccn1`: the “Percent Effect” value is given as -17.24%.
